# In the supplement of paper PMC13380429:
# Key:
# [1] = system: Vero E6 infected with SARS-CoV-2; assay: morphology score (similarity to uninfected cells); higher = more like uninfected cells; conditions: 24 h
# [2] = system: Vero E6 infected with SARS-CoV-2; assay: SARS-CoV-2 infection rate relative to infected DMSO; higher = more infection, active = 60 or less; conditions: 24 h
# [3] = system: Vero E6 infected with SARS-CoV-2; assay: inhibition of SARS-CoV-2 cytopathic effect; higher = more antiviral protection, active = above 15; conditions: 48 h
structure (smiles),measurement,setting,value
OC[C@@H](O)[C@@H](O[C@@H]1O[C@H](CO)[C@H](O)[C@H](O)[C@H]1O)[C@H](O)[C@@H](O)CO (10 µM),morphology score,[1],-0.0894
same,SARS-CoV-2 infection rate,[2],111% (inactive)
CC[C@H]1OC(=O)[C@H](C)[C@@H](O[C@H]2C[C@@](C)(OC)[C@@H](O)[C@H](C)O2)[C@H](C)[C@@H](O[C@@H]2O[C@H](C)C[C@H](N(C)C)[C@H]2O)[C@](C)(OC)C[C@@H](C)C(=O)[C@H](C)[C@@H](O)[C@]1(C)O [clarithromycin] (10 µM),morphology score,[1],-0.0778
same,SARS-CoV-2 infection rate,[2],109% (inactive)
Oc1ccc(Cl)cc1Cc1cc(Cl)ccc1O [dichlorophen] (10 µM),morphology score,[1],0.14
same,SARS-CoV-2 infection rate,[2],99.5% (inactive)
S=C(NCc1ccc2c(c1)OCO2)N1CCN(c2ncnc3c2oc2ccccc23)CC1 [amuvatinib] (0.833333 µM),morphology score,[1],0.0595
same,SARS-CoV-2 infection rate,[2],92.5% (inactive)
CC[C@H](/C=C/[C@@H](C)[C@H]1CC[C@H]2[C@@H]3CC=C4C[C@@H](O)CC[C@]4(C)[C@H]3CC[C@]12C)C(C)C [Stigmasterol (Stigmasterin)] (10 µM),morphology score,[1],0.0238
same,SARS-CoV-2 infection rate,[2],116% (inactive)
COc1ccccc1C1(O)CCN(CCCn2c3ccccc3c3ccccc32)CC1 (0.833333 µM),morphology score,[1],0.0278
same,SARS-CoV-2 infection rate,[2],97.5% (inactive)
CC1(C)CCC2=C(O1)c1ccccc1C(=O)C2=O [beta-lapachone] (10 µM),morphology score,[1],0.361
same,SARS-CoV-2 infection rate,[2],78.5% (inactive)
O=C(O)CCc1cc(I)c(Oc2ccc(O)cc2)c(I)c1 [diiodothyropropionic-acid] (10 µM),morphology score,[1],0.207
same,SARS-CoV-2 infection rate,[2],92% (inactive)
"c1ccc(C[C@H](c2ccccc2)N2CCCCC2)cc1 (racemic) [1-(1,2-diphenylethyl)piperidine-(+/-)] (10 µM)",morphology score,[1],0.349
same,SARS-CoV-2 infection rate,[2],69% (inactive)
"CC1(C)[C@H]2CC[C@]1(C)[C@@H](O)[C@H]2O [cis-exo-camphanediol-2,3] (10 µM)",morphology score,[1],0.0601
same,SARS-CoV-2 infection rate,[2],106% (inactive)
CC(C)[C@H](N)C(=O)OCCOCn1cnc2c(=O)nc(N)[nH]c21 [valaciclovir] (10 µM),morphology score,[1],-0.0293
same,SARS-CoV-2 infection rate,[2],116% (inactive)
Cc1cccc(NC(=O)CN2CCC(c3ccccn3)CC2)c1 (10 µM),morphology score,[1],-0.0959
same,SARS-CoV-2 infection rate,[2],108% (inactive)
COc1cc2c(Nc3ccc(NC(=O)c4ccccc4)cc3)ncnc2cc1OCCCN1CCOCC1 (10 µM),morphology score,[1],-0.13
same,SARS-CoV-2 infection rate,[2],108% (inactive)
NC[C@@H](O)CC(=O)O [aminohydroxybutyric-acid] (10 µM),morphology score,[1],0.226
same,SARS-CoV-2 infection rate,[2],92% (inactive)
CC(=O)OCC(=O)[C@@]12N=C(C)O[C@@H]1C[C@H]1[C@@H]3CCC4=CC(=O)C=C[C@]4(C)[C@H]3[C@@H](O)C[C@@]12C [Deflazacort (Calcort)],inhibition of SARS-CoV-2 cytopathic effect,[3]; 1 nM,2.25% (inactive)
same,inhibition of SARS-CoV-2 cytopathic effect,[3]; 8.33 nM,-0.15% (inactive)
same,inhibition of SARS-CoV-2 cytopathic effect,[3]; 100 nM,-11.5% (inactive)
same,inhibition of SARS-CoV-2 cytopathic effect,[3]; 833.33 nM,2.17% (inactive)
same,inhibition of SARS-CoV-2 cytopathic effect,[3]; 10000 nM,0.96% (inactive)
Nc1nc2c(ccc3ccccc32)s1,inhibition of SARS-CoV-2 cytopathic effect,[3]; 1 nM,-0.98% (inactive)
same,inhibition of SARS-CoV-2 cytopathic effect,[3]; 8.33 nM,-0.18% (inactive)
same,inhibition of SARS-CoV-2 cytopathic effect,[3]; 100 nM,-1.85% (inactive)
same,inhibition of SARS-CoV-2 cytopathic effect,[3]; 833.33 nM,-0.09% (inactive)
same,inhibition of SARS-CoV-2 cytopathic effect,[3]; 10000 nM,-1.09% (inactive)
O=P(O)(O)C(O)(Cc1cnc2ccccn12)P(=O)(O)O [minodronic-acid],inhibition of SARS-CoV-2 cytopathic effect,[3]; 1 nM,-2.81% (inactive)
same,inhibition of SARS-CoV-2 cytopathic effect,[3]; 8.33 nM,-1.07% (inactive)
same,inhibition of SARS-CoV-2 cytopathic effect,[3]; 100 nM,-0.4% (inactive)
same,inhibition of SARS-CoV-2 cytopathic effect,[3]; 833.33 nM,2.46% (inactive)
same,inhibition of SARS-CoV-2 cytopathic effect,[3]; 10000 nM,-1.52% (inactive)
Cc1ncc[nH]1 [2-methylimidazole],inhibition of SARS-CoV-2 cytopathic effect,[3]; 1 nM,-0.11% (inactive)
same,inhibition of SARS-CoV-2 cytopathic effect,[3]; 8.33 nM,1.86% (inactive)
same,inhibition of SARS-CoV-2 cytopathic effect,[3]; 100 nM,0.89% (inactive)
same,inhibition of SARS-CoV-2 cytopathic effect,[3]; 833.33 nM,-3.06% (inactive)
same,inhibition of SARS-CoV-2 cytopathic effect,[3]; 10000 nM,0.33% (inactive)
COc1ccccc1N1CCN(CC(O)COc2cc(OC)c(OC)c(OC)c2)CC1 (stereo not drawn) [enciprazine],inhibition of SARS-CoV-2 cytopathic effect,[3]; 1 nM,0.76% (inactive)
same,inhibition of SARS-CoV-2 cytopathic effect,[3]; 8.33 nM,1.14% (inactive)
same,inhibition of SARS-CoV-2 cytopathic effect,[3]; 100 nM,0.33% (inactive)
same,inhibition of SARS-CoV-2 cytopathic effect,[3]; 833.33 nM,-0.53% (inactive)
same,inhibition of SARS-CoV-2 cytopathic effect,[3]; 10000 nM,-2.4% (inactive)
CC(=O)[C@H]1CC[C@H]2[C@@H]3CC[C@H]4C[C@H](O)CC[C@]4(C)[C@H]3C(=O)C[C@]12C [alfaxalone],inhibition of SARS-CoV-2 cytopathic effect,[3]; 1 nM,-1.46% (inactive)
same,inhibition of SARS-CoV-2 cytopathic effect,[3]; 8.33 nM,0.56% (inactive)
same,inhibition of SARS-CoV-2 cytopathic effect,[3]; 100 nM,-1.95% (inactive)
same,inhibition of SARS-CoV-2 cytopathic effect,[3]; 833.33 nM,-1.55% (inactive)
same,inhibition of SARS-CoV-2 cytopathic effect,[3]; 10000 nM,-4.57% (inactive)
NS(=O)(=O)NCc1csc2ccccc12,inhibition of SARS-CoV-2 cytopathic effect,[3]; 1 nM,3.48% (inactive)
same,inhibition of SARS-CoV-2 cytopathic effect,[3]; 8.33 nM,-0.74% (inactive)
same,inhibition of SARS-CoV-2 cytopathic effect,[3]; 100 nM,-0.43% (inactive)
same,inhibition of SARS-CoV-2 cytopathic effect,[3]; 833.33 nM,3.95% (inactive)
same,inhibition of SARS-CoV-2 cytopathic effect,[3]; 10000 nM,2.4% (inactive)
CC1(C)S[C@@H]2[C@H](NC(=O)COc3ccccc3)C(=O)N2[C@H]1C(=O)O [penicillin-v-potassium],inhibition of SARS-CoV-2 cytopathic effect,[3]; 1 nM,-0.76% (inactive)
same,inhibition of SARS-CoV-2 cytopathic effect,[3]; 8.33 nM,1.87% (inactive)
same,inhibition of SARS-CoV-2 cytopathic effect,[3]; 100 nM,-1.93% (inactive)
same,inhibition of SARS-CoV-2 cytopathic effect,[3]; 833.33 nM,1.76% (inactive)
same,inhibition of SARS-CoV-2 cytopathic effect,[3]; 10000 nM,0.08% (inactive)
CC[C@H](C)[C@@H]1NC(=O)[C@H](Cc2ccc(OC)cc2)NC(=O)CCCSC[C@@H](C(=O)N2CCC[C@H]2C(=O)N[C@@H](CC(C)C)C(=O)NCC(N)=O)NC(=O)[C@H](CC(N)=O)NC(=O)[C@H](CCC(N)=O)NC1=O [carbetocin],inhibition of SARS-CoV-2 cytopathic effect,[3]; 1 nM,-1.89% (inactive)
same,inhibition of SARS-CoV-2 cytopathic effect,[3]; 8.33 nM,0.45% (inactive)
same,inhibition of SARS-CoV-2 cytopathic effect,[3]; 100 nM,-1.53% (inactive)
same,inhibition of SARS-CoV-2 cytopathic effect,[3]; 833.33 nM,1.22% (inactive)
same,inhibition of SARS-CoV-2 cytopathic effect,[3]; 10000 nM,-1.25% (inactive)
CN1CC2c3ccccc3Oc3ccc(Cl)cc3C2C1 (stereo not drawn) [asenapine],inhibition of SARS-CoV-2 cytopathic effect,[3]; 1 nM,1.23% (inactive)
same,inhibition of SARS-CoV-2 cytopathic effect,[3]; 8.33 nM,-0.6% (inactive)
same,inhibition of SARS-CoV-2 cytopathic effect,[3]; 100 nM,1.72% (inactive)
same,inhibition of SARS-CoV-2 cytopathic effect,[3]; 833.33 nM,-0.01% (inactive)
same,inhibition of SARS-CoV-2 cytopathic effect,[3]; 10000 nM,6.35% (inactive)
Cc1[nH]c(/C=C2\C(=O)Nc3ccccc32)c(C)c1CCC(=O)O [orantinib],inhibition of SARS-CoV-2 cytopathic effect,[3]; 1 nM,-0.96% (inactive)
same,inhibition of SARS-CoV-2 cytopathic effect,[3]; 8.33 nM,2.48% (inactive)
same,inhibition of SARS-CoV-2 cytopathic effect,[3]; 100 nM,1.61% (inactive)
same,inhibition of SARS-CoV-2 cytopathic effect,[3]; 833.33 nM,-0.48% (inactive)
same,inhibition of SARS-CoV-2 cytopathic effect,[3]; 10000 nM,-0.87% (inactive)
